Test results: PubChem BioAssay (NCATS)
Results filed as inconclusive are left out. Unmarked numbers belong to inactive results. Active and inactive are the calls of the source. Calls follow the shape of the dose curve; as a rule, active = well fitted inhibition curve with a large enough effect in the repeat runs; inconclusive = weak or mixed curves; inactive = no such curve, though single readings can be large or run the other way.

What follows are compounds tested against Cytochrome P450 2C9 (Homo sapiens) (UniProt P11712) (assay: Cytochrome P450 family 2 subfamily C member 9 (CYP2C9) small molecule antagonists: luciferase biochemical (cell-free) qHTS assay (AID 1645842; also: nearly all actives have a fitted effect of over 55% in size)). Details: P450-Glo CYP2C9 enzyme assay, luciferin luminescence; series mostly up to 57.4 µM; activity change, negative = inhibition: at the top concentration.
Protocol: National Center for Advancing Translational Sciences [NCATS] Assay Overview: Cytochrome P450 (CYP) enzymes are membrane-bound hemeproteins that play a key role in metabolism of drugs and xenobiotics. Assaying the effect of chemicals on CYP isozymes is useful to minimize the adverse drug reactions and toxicities in drug development process. Chemical compounds were tested for their effect on CYP enzyme activities by using P450-Glo (TM) screening systems (Promega Corporation, Madison, WI). These systems provide a luminescent method containing proluciferin substrates and are converted to luciferin products by CYP isozymes. The luciferin products formed are detected with a luciferin detection reagent, and the amount of light produced is proportional to CYP activity. P450-Glo (TM) CYP2C9 screening system (Catalog. No. V9790) was used to detect the compounds that interfere in CYP2C9 activity.
Assay Protocol Summary: Two ul of enzyme-substrate mix supplemented with 0.4% Bovine Serum Albumin was dispensed into medium binding white/solid 1536-well plates (Greiner Bio-One North America Inc., Monroe, NC) using a Flying Reagent Dispenser (FRD, Aurora Discovery, San Diego, CA). […] The assay plates were incubated at room temperature for 10 min. Then 2 ul of NADPH regeneration solution was added to each well of the assay plates using an FRD and incubated at 37C for 1 h. The reaction was stopped by adding 4 ul of detection reagent using an FRD and after 20 min incubation at room temperature, the luminescence signal was measured using a ViewLux plate reader (Perkin Elmer, Shelton, CT). Data were expressed as relative luminescence units.
% is scaled to controls: 0 for no effect and ±100 for the full control effect; potency is read from the fitted curve at half-maximal effect.

Cytochrome P450 2C9 (Homo sapiens), sequence (P11712 whole entry, looked up): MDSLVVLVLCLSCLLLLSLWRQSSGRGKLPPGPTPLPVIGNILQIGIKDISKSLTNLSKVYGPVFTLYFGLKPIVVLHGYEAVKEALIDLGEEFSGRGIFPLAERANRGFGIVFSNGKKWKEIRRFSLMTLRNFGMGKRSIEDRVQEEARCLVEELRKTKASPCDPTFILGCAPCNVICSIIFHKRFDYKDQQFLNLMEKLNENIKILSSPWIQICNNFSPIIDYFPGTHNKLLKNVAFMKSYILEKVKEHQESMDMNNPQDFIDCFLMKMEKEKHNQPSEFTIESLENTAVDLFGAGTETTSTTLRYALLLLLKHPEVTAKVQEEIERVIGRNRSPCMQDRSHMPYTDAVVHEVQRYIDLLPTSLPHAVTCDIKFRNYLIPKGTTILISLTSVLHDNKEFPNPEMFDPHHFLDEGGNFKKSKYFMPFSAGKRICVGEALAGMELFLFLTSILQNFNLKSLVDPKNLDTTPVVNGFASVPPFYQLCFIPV

Question: How did the Potency turn out when `Cc1onc(-c2c(Cl)cccc2Cl)c1CC(=O)NCc1ccc(OCC(F)(F)F)nc1` was run?
Answer: 2.39 µM (active)

Question: How did the “activity change, negative = inhibition” value turn out when `CCC(C)C(N)C(=O)NCCN1CCOCC1` (stereo not given) was run?
Answer: 0.127%

Question: With `CCCCC(=O)N1c2ccccc2NC2=C(C(=O)CCC2)C1c1ccccc1Cl` (stereo not given) as the compound, how does the Potency read?
Answer: 12 µM (active)

Question: How did the Potency turn out when `CCOC(=O)C1=C(N)Oc2ccc(Cl)cc2C1C(C#N)C(=O)OCC` (stereo not given) was run?
Answer: 10.7 µM (active)

Question: With `COc1cc(Cc2cnc(N)nc2N)c(C(C)C)cc1OC` as the compound, how does the “activity change, negative = inhibition” value read?
Answer: 2.26%

Question: How did the Potency turn out when `O=C(c1ccc(Cl)c([N+](=O)[O-])c1)N1CCN(c2ccccc2F)CC1` was run?
Answer: 2.68 µM (active)

Question: How did the Potency turn out when `COc1ccc(-n2c(=O)[nH]c3cc(C(=O)NCc4ccc(Cl)cc4)sc3c2=O)nc1OC` was run?
Answer: 9.52 µM (active)

Question: Which “activity change, negative = inhibition” value does the source give for `c1cc(-c2cc(C3CCNCC3)[nH]n2)ccn1` here?
Answer: -9.41%

Question: For `COc1ccc(OC)c(C2C(C#N)=C(N)Oc3n[nH]c(-c4ccc5ccccc5c4)c32)c1` (stereo not given), which Potency is on record?
Answer: 10.7 µM (active)

Question: With `Cc1oc2nc3c(c(NC(=O)CN4CCCC4=O)c2c1C)CCCC3` as the compound, how does the “activity change, negative = inhibition” value read?
Answer: -15.4%

Question: `CC(C)Oc1ccc(-c2nc(-c3cccc4c3CCC4NCCC(=O)O)no2)cc1C#N` (stereo not given) was tested. Which “activity change, negative = inhibition” value did it give?
Answer: 11.4%

Question: `COc1ccc(S(=O)(=O)Nc2nc(-c3cccc([N+](=O)[O-])c3)cs2)cc1OC` was tested. Which Potency did it give?
Answer: 4.25 µM (active)

Question: With `NC[C@H]1CCC[C@@H](CNC(=O)[C@@H](Cc2c[nH]c3ccccc23)NC(=O)N2CCC3(C=Cc4ccccc43)CC2)C1` as the compound, how does the Potency read?
Answer: 1.86 µM (active)

Question: `CCOC(=O)C(CCc1ccccc1)NC1CCCN2CCCC(C(=O)O)N2C1=O` (stereo not given) was tested. Which “activity change, negative = inhibition” value did it give?
Answer: 0.723%

Question: How did the “activity change, negative = inhibition” value turn out when `COc1cc2nc(=NC(=O)c3cccnc3)n3c(c2cc1OC)NCC3` was run?
Answer: -3.47%

Question: How did the “activity change, negative = inhibition” value turn out when `O=C(O)CC1CCC(c2ccc(-c3ccc(Nc4ccc(C(F)(F)F)nc4)cn3)cc2)CC1` (stereo not given) was run?
Answer: 8.58%

Question: How did the “activity change, negative = inhibition” value turn out when `Cc1cn(C[C@H](N)C(=O)O)c(=O)n(Cc2ccsc2C(=O)O)c1=O` was run?
Answer: 5.7%

Question: `CCOC(=O)COc1ccc2c(c1)C[C@@H](NC[C@H](O)c1cccc(Cl)c1)CC2` was tested. Which Potency did it give?
Answer: 16.9 µM (active)

Question: How did the Potency turn out when `O=C(Nc1ccccc1)Nc1ccc(-c2ccc(C(=O)C3CCCC3C(=O)O)cc2)cc1` (stereo not given) was run?
Answer: 16.9 µM (active)

Question: Which Potency does the source give for `CN(C)C(=O)C(O)C(Cc1ccccc1)NC(=O)c1cc2cc(Cl)ccc2[nH]1` (stereo not given) here?
Answer: 10.7 µM (active)

Question: How did the “activity change, negative = inhibition” value turn out when `On1ncc(C2CCNCC2)c1-c1cccc(-c2ccccc2)c1` was run?
Answer: -27.4%

Question: How did the “activity change, negative = inhibition” value turn out when `COC(=O)[C@H](Cc1cccc(C(=N)N)c1)[C@@H](C)NC(=O)c1ccc(-c2cc[n+]([O-])cc2)cc1` was run?
Answer: 0.26%

Question: How did the Potency turn out when `Cc1ccc(Cl)cc1N(CC(=O)Nc1c(F)cccc1F)S(C)(=O)=O` was run?
Answer: 1.2 µM (active)

Question: With `CN[C@H](CNC(=O)N1CCC[C@@H]([C@@H](OCCNC(=O)OC)c2cccc(Cl)c2)C1)C[C@H]1CCCOC1` as the compound, how does the “activity change, negative = inhibition” value read?
Answer: 3.14%

Question: How did the Potency turn out when `Cc1[nH]c2ccccc2c1CC(=O)N[C@@H](Cc1ccccc1)C(=O)N(C)c1ccccc1` was run?
Answer: 9.52 µM (active)

Question: `CC(=O)N[C@H](Cc1c[nH]c2ccccc12)C(=O)OCc1cc(C(F)(F)F)cc(C(F)(F)F)c1` was tested. Which Potency did it give?
Answer: 1.9 µM (active)

Question: `CCC(C)(C)C1CCc2c(sc(NC(=O)c3ccc(Br)cc3)c2C#N)C1` (stereo not given) was tested. Which “activity change, negative = inhibition” value did it give?
Answer: -18.1%

Question: How did the Potency turn out when `CN1C(=O)N(c2cc(Cl)cc(Cl)c2)C(=O)[C@@]1(C)Cc1ccc(Br)cc1` was run?
Answer: 3.38 µM (active)

Question: With `CCCN(CCN1CCN(c2ccccc2OC)CC1)C1CCc2ncsc2C1` (stereo not given) as the compound, how does the “activity change, negative = inhibition” value read?
Answer: 4.18%

Question: For `COc1cccc(OC)c1-c1cc(C(=O)N[C@@H](CC(C)C)C(=O)O)nn1-c1ccnc2cc(Cl)ccc12`, which Potency is on record?
Answer: 16.9 µM (active)

Question: Which “activity change, negative = inhibition” value does the source give for `CCC[C@H](N[C@@H](C)C(=O)N1[C@H](C(=O)O)C[C@@H]2CCCC[C@@H]21)C(=O)O` here?
Answer: -21.3%

Question: For `CC(C)[C@@](O)(c1ccc2cc(OC(F)F)c(OC(F)F)cc2c1)c1cn[nH]n1`, which Potency is on record?
Answer: 1.07 µM (active)

Question: How did the Potency turn out when `CCOC(=O)CSc1nc2c(sc3ccccc32)c(=O)n1CCCN1CCCC1` was run?
Answer: 13.5 µM (active)

Question: For `CC(C)(C)NS(=O)(=O)c1ccc(-c2ccc3[nH]nc(N)c3c2)cc1`, which Potency is on record?
Answer: 13.5 µM (active)

Question: `Cc1c(C)c(NCC(=O)N(C)C2CCN(Cc3ccc(C(N)=O)cc3)CC2)c(C)c(C)c1N` was tested. Which Potency did it give?
Answer: 7.56 µM (active)

Question: For `COc1cccc(OC)c1-c1ccc(C[C@H](NC(=O)c2c(Cl)cccc2Cl)C(=O)O)cc1`, which Potency is on record?
Answer: 13.5 µM (active)

Question: With `O=C(O)c1cc(C(F)(F)F)ccc1N1CC[C@H](OCc2ccccn2)C1` as the compound, how does the Potency read?
Answer: 19 µM (active)

Question: How did the Potency turn out when `CCC(CC)CC1(C(=O)Nc2ccccc2SC(=O)C(C)C)CCCCC1` was run?
Answer: 1.9 µM (active)

Question: With `CCCSc1nc(NC2CC2c2ccc(F)c(F)c2)c2nnn(C3CC(OCCO)C(O)C3O)c2n1` (stereo not given) as the compound, how does the Potency read?
Answer: 3.79 µM (active)

Question: `O=[N+]([O-])c1cc(Cl)ccc1S(=O)(=O)N1CCN(Cc2ccccc2)CC1` was tested. Which “activity change, negative = inhibition” value did it give?
Answer: 4.05%
